PubChem BioAssay (Tox21)
Results filed as inconclusive are left out. A call without a number means that no potency is given here. The source made the active and inactive calls. Unless noted, the call rests on the fitted dose curve; in most records, active means well fitted curve in the direction sought with a large enough effect in the repeat runs; inconclusive means weak or mixed curves; inactive means no such curve, though single readings can be large; an effect the other way counts as inactive or inconclusive.

Legend:
[1] = qHTS assay to identify small molecule agonists of the estrogen receptor alpha (ER-alpha) signaling pathway in the presence of an antagonist - cell viability counter screen (AID 1259386);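 further: cells exposed to compounds for 22 h at 37 °C before the viability read; nearly all actives have a fitted effect of over 30% in size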; further: potency means the concentration at half of the fitted maximal effect
Method in brief: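 VM7Luc4E2, stripped-serum pre-culture 5 d; 24hr plating; +ICI-182,780 10.0nM final; cpds 15 conc, 22hr, 37C/5% CO2; CellTiter-Fluor added at 21hr, fluorescence 1hr later.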

[2] = biological target: Progesterone receptor (Homo sapiens) (UniProt P06401); assay: qHTS assay to identify small molecule agonists of the progesterone receptor (PR) signaling pathway (AID 1346784; calls by dose curve; further: nearly all actives have a fitted effect of over 30% in size)
Method in brief: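 PR-UAS-bla HEK 293T cells (beta-lactamase reporter under UAS) in 2% charcoal-stripped FBS, dosed with 23 nL compound after 6 hr, incubated 16hr at 37C. LiveBLAzer B/G FRET substrate added, fluorescence read after 2 hours.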

[3] = qHTS assay to identify small molecule agonists of the progesterone receptor (PR) signaling pathway - cell viability counter screen (AID 1346799; calls by dose curve; further: nearly all actives have a fitted effect of over 45% in size)
Method in brief: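 Counter screen in the PR-UAS-bla HEK293T wells (2% charcoal-stripped FBS, 16 h compound exposure at 37 C) after the bla read. CellTiter-Glo added, 30 min at room temperature, luminescence read as cell viability.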

[4] = qHTS assay to identify small molecule antagonists of the TGF-beta/Smad signaling pathway - cell viability counter screen (AID 1346824); further: nearly all actives have a fitted effect of over 50% in size
Method in brief: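 SBE-bla HEK 293T cells were plated overnight at 37 C, then given compounds in DMSO plus TGF-beta1 (added as 0.25 ng/mL solution) for 5 hr. After the bla read, CellTiter-Glo was added to the same wells and luminescence read after 30 min at room temperature.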

[5] = qHTS assay to identify small molecule agonists of the TGF-beta/Smad signaling pathway - cell viability counter screen (AID 1346829); further: top concentration of the series differs between compounds; nearly all actives have a fitted effect of over 45% in size
Method in brief: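 CellTiter-Glo luminescence readout; SBE-bla HEK 293T cells, overnight plating, compound 5 hr at 37 C/5% CO2, then bla substrate 2 hr RT, then CellTiter-Glo 30 min RT.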

[6] = qHTS assay to identify small molecule agonists of the TGF-beta/Smad signaling pathway (AID 1346859; active means well fitted activation curve with a large enough effect in the signal ratio in the repeat runs, not every such curve was filed as active; the % refers to the signal ratio; further: series mostly up to about 77 µM)
Method in brief: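 SBE-bla HEK293T cells plated overnight, then compound exposure for 5 h at 37 C. Beta-lactamase reporter read with LiveBLAzer B/G FRET substrate after 2 h at room temperature, fluorescence at 405 nm excitation, 460/530 nm emission.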

[7] = biological target: Thyrotropin-releasing hormone receptor (Homo sapiens) (UniProt P34981); assay: qHTS assay to identify small molecule antagonists of the thyrotropin-releasing hormone receptor (TRHR) signaling pathway (AID 1346877; active means well fitted inhibition curve with a large enough effect in the repeat runs, not every such curve was filed as active; further: series mostly up to about 51 µM)
Method in brief: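 Intracellular calcium fluorescence, read kinetically every second over 3 min, reports TRH-evoked signalling in HEK293 cells carrying TRHR. Test compounds were added 5 min ahead of a 1 nM TRH challenge.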

[8] = biological target: Thyrotropin-releasing hormone receptor (Homo sapiens) (UniProt P34981); assay: qHTS assay to identify small molecule agonists of the thyrotropin-releasing hormone receptor (TRHR) signaling pathway (AID 1346891; calls by dose curve; further: series mostly up to about 58 µM)
Method in brief: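 HEK293 cells expressing TRHR plated 18 h at 37 C/5% CO2, calcium dye-loaded 2 h at 37 C, then compound added (agonist mode); kinetic calcium fluorescence read 3 min at 1 s intervals; 15 concentrations in triplicate.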

[9] = Human pregnane X receptor (PXR) small molecule agonists, qHTS cell viability counter screen (AID 1346977); further: nearly all actives have a fitted effect of over 50% in size; further: potency means the concentration at half of the fitted maximal effect
Method in brief: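 PXR-Luc HepG2 cells (2,000/well, 5% charcoal-stripped FBS) preincubated 5 hr, then exposed to compounds 24 hr at 37 C. Viability read in the same wells by CellTiter-Fluor fluorescence, reagent added at 23 hr, 1 hr incubation.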

[10] = Caspase-3/7 induction in HepG2 cells by small molecules, qHTS assay (AID 1346978); further: nearly all actives have a fitted effect of over 15% in size
Method in brief: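 Wild-type HepG2 cells (2,000/well) were settled 5 h at 37 C, 5% CO2, then exposed to compounds in DMSO for 17 h. Caspase-3/7 activity was read by luminescence 30 min after adding Caspase-Glo 3/7 reagent at room temperature.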

[11] = Caspase-3/7 induction in CHO-K1 cells by small molecules, qHTS cell viability counter screen (AID 1346979); further: nearly all actives have a fitted effect of over 35% in size; further: potency means the concentration at half of the fitted maximal effect
Method in brief: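 Wild-type CHO-K1 cells (1,500/well) treated with compound after 5 h plating; after 16 h at 37C, viability read as CellTiter-Fluor fluorescence following 1 h reagent incubation, in the same wells as the caspase read.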

[12] = Caspase-3/7 induction in CHO-K1 cells by small molecules, qHTS assay (AID 1346980); further: nearly all actives have a fitted effect of over 15% in size
Method in brief: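 Wild-type cells were seeded at 1,500 per well and settled 5 hr at 37 C, 5% CO2, then exposed to DMSO-dissolved compounds for 17 hr. Caspase-Glo 3/7 reagent was added, and luminescence was read after 30min at room temperature.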

[13] = Caspase-3/7 induction in HepG2 cells by small molecules, qHTS cell viability counter screen (AID 1346981); further: series mostly up to about 92 µM; nearly all actives have a fitted effect of over 30% in size
Method in brief: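 HepG2, WT, 2,000 cells/well; 5 hr pre-incubation 37 C/5% CO2; compound pin-transferred from DMSO; 16 hr exposure; CellTiter-Fluor, 1 hr; fluorescence read.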

[14] = biological target: Nuclear receptor subfamily 1 group I member 2 (Homo sapiens) (UniProt O75469); assay: Human pregnane X receptor (PXR) small molecule agonists, qHTS assay (AID 1346982); further: nearly all actives have a fitted effect of over 35% in size; further: potency means the concentration at half of the fitted maximal effect
Method in brief: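 Luciferase signal from ONE-Glo (30 min, room temperature) measured activation of hPXR-driven CYP3A4 reporter expression in PXR-Luc HepG2 cells treated with compounds for 24 hr at 37 C.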

[15] = biological target: Acetylcholinesterase (Homo sapiens) (UniProt P22303); assay: Acetylcholinesterase (AChE) small molecule antagonists: colormetric cell-based qHTS assay (AID 1347395; calls by dose curve; further: nearly all actives have a fitted effect of over 30% in size)
Method in brief: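 SH-SY5Y cells attached overnight, exposed to compound 30 min at 37 C, then given DTNB/acetylthiocholine; after 90 min at 37 C, colorimetric thiocholine read gives cellular AChE activity.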

[16] = biological target: Acetylcholinesterase (Homo sapiens) (UniProt P22303); assay: Acetylcholinesterase (AChE) small molecule antagonists: enzyme-based qHTS assay (AID 1347397; calls by dose curve; further: nearly all actives have a fitted effect of over 55% in size); details: Potency: AChE enzyme activity inhibition
Method in brief: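 Human recombinant acetylcholinesterase; substrate acetylthiocholine; thiocholine quantified with DTNB (colorimetric). Compound preincubation 30 min RT; reaction 10 min RT.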

Sequence of Nuclear receptor subfamily 1 group I member 2 (Homo sapiens) (O75469 whole entry, looked up): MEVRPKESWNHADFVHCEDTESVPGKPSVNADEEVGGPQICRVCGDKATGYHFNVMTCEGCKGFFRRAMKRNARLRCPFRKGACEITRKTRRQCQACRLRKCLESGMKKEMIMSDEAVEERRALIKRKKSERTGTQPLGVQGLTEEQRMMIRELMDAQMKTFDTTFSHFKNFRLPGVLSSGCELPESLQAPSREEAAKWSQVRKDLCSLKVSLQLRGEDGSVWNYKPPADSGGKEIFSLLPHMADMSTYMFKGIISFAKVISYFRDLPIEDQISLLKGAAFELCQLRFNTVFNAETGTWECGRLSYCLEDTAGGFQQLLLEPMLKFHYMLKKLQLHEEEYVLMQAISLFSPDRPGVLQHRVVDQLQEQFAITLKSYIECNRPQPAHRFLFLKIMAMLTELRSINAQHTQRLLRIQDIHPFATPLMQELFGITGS
Sequence of Thyrotropin-releasing hormone receptor (Homo sapiens) (P34981 whole entry, looked up): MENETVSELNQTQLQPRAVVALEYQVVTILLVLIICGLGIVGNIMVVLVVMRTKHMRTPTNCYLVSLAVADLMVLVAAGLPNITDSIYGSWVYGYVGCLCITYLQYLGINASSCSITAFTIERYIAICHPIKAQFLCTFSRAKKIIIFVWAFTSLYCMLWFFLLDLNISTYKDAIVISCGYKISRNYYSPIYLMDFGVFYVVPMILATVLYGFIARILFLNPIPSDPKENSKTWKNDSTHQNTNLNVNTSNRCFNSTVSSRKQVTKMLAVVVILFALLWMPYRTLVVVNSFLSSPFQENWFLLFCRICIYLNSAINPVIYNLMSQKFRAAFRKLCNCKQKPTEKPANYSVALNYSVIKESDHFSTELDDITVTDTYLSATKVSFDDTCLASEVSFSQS
Sequence of Acetylcholinesterase (Homo sapiens) (P22303 whole entry, looked up): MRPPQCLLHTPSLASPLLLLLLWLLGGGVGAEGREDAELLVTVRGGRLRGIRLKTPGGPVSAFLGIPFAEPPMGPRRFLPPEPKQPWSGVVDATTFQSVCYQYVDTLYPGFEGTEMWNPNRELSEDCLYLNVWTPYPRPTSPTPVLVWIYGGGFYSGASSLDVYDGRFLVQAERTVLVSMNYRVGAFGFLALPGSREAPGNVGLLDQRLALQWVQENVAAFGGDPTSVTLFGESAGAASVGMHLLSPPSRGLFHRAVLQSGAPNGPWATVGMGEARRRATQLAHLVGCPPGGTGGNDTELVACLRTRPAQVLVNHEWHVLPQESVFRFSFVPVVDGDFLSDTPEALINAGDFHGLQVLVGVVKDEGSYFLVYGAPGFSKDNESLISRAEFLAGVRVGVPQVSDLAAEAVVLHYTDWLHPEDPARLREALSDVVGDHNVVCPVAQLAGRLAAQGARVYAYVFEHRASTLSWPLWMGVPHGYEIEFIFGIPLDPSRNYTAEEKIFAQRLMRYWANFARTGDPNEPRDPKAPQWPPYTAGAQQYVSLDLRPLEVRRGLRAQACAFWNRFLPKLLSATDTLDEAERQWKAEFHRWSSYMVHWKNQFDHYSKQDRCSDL
Sequence of Progesterone receptor (Homo sapiens) (P06401 whole entry, looked up): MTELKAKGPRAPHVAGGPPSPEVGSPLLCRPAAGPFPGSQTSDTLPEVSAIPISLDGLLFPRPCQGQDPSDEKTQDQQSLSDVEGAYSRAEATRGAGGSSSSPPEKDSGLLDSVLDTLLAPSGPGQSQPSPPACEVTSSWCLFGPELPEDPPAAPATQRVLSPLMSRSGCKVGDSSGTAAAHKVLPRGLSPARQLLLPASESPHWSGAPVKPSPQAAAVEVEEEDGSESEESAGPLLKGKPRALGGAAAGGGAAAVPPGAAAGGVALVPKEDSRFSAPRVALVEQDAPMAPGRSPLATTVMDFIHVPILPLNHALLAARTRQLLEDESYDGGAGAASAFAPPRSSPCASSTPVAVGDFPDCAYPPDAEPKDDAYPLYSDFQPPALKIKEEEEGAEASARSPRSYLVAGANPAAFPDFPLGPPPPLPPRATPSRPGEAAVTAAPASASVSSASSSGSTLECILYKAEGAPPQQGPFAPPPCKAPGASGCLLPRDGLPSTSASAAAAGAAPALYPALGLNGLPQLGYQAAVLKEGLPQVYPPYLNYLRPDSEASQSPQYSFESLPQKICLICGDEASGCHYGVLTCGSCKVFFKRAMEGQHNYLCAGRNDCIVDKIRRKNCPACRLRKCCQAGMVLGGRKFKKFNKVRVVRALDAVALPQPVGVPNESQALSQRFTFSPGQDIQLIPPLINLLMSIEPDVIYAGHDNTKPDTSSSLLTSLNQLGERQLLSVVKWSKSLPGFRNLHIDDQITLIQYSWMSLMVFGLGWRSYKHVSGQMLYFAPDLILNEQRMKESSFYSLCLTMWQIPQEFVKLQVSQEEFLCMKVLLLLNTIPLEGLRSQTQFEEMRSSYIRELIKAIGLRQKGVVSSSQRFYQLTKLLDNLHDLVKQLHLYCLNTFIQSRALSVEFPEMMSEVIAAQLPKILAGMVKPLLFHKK

Structure (SMILES)	Potency [1]	Potency [2]	Potency [3]	Potency [4]	Potency [5]	outcome [6]	Potency [7]	Potency [8]	Potency [9]	Potency [10]	Potency [11]	Potency [12]	Potency [13]	Potency [14]	Potency [15]	Potency [16]
N#CCc1ccccc1	inactive	inactive	inactive	inactive	inactive	inactive	inactive	inactive	inactive	inactive	inactive	inactive	inactive	inactive	inactive	inactive
N#Cc1cc(I)c(O)c(I)c1	48.6 µM (active)	inactive	–	inactive	inactive	inactive	inactive	inactive	43.3 µM (active)	inactive	68.6 µM (active)	inactive	–	54.5 µM (active)	inactive	inactive
CCCC(Cn1cncn1)c1ccc(Cl)cc1Cl (configuration not stated)	inactive	inactive	–	inactive	inactive	inactive	inactive	inactive	–	inactive	–	inactive	–	24.3 µM (active)	inactive	inactive
CC1(C)[C@H](C=C(Cl)Cl)[C@@H]1C(=O)O[C@@H](C#N)c1cccc(Oc2ccccc2)c1	inactive	inactive	–	inactive	inactive	inactive	inactive	inactive	inactive	inactive	inactive	inactive	inactive	4.33 µM (active)	inactive	inactive
